Laboratory results from paper PMC4336329 (PLoS ONE, 2015).
The campaign covered roughly 310,000 compounds. About 14,000 (4.5%) showed an effect of 50% or more. The effect is printed as a negative number. The full list was thinned out, with strong results kept by preference.

Target: human ether-à-go-go-related gene (hERG) potassium channel (human, UniProt Q12809)
Assay: primary screen, population patch clamp on CHO cells stably expressing hERG; higher = less effect of the substance
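Note: peak tail current of the secondary pulse compared with the same well before compound.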

Sequence of human ether-à-go-go-related gene (hERG) potassium channel (Q12809 whole entry, looked up): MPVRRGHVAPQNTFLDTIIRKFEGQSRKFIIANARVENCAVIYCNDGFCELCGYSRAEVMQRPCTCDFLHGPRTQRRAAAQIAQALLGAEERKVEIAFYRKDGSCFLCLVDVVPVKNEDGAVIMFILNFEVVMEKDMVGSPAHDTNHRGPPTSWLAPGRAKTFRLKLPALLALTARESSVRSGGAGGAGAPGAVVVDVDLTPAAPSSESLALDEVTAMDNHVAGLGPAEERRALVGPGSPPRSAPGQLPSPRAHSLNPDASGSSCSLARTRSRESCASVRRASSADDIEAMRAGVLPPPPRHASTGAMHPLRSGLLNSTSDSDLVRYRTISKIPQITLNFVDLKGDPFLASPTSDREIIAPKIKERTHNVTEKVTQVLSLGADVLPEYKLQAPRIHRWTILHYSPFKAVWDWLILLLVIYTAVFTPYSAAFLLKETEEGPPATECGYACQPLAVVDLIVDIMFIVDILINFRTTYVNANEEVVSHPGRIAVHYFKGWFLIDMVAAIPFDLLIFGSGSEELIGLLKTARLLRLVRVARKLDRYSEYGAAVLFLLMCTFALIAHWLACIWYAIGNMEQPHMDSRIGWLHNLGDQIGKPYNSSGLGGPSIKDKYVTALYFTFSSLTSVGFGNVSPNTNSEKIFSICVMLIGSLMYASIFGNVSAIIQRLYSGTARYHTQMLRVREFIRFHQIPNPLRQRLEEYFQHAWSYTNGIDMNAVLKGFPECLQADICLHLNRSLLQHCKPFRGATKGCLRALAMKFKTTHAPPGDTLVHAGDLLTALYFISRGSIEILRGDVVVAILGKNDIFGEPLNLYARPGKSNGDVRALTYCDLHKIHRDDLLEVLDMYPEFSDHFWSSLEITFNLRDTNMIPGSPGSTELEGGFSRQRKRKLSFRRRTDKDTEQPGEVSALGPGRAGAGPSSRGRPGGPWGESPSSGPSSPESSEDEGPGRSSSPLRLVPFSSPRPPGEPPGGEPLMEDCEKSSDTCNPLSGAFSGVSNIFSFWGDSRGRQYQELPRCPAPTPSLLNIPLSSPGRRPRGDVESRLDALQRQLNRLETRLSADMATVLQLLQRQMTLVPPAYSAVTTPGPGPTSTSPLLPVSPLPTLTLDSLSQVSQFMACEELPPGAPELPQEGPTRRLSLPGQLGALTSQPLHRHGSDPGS

Compared with `CCn1cc(Br)c(C(=O)Nc2ccc(Cl)cc2Cl)n1`, `O=C(Nc1ccc(Cl)c([N+](=O)[O-])c1)c1cnccn1` is lower in “hERG current change (%, negative = inhibition) at 10uM” value: 7.24% for the first, -10.4% for the second.

First: Cc1ccc(S(=O)(=O)N(Cc2ccc(Cl)cc2)c2ccccc2C(=O)O)cc1
Second: Cc1ccc(S(=O)(=O)Nc2ccccc2C(=O)Nc2nc(-c3ccc(F)cc3)cs2)cc1
The “hERG current change (%, negative = inhibition) at 10uM” value of the first is higher: 12.3% for the first, 9.22% for the second.

Compared with `COc1ccccc1NS(=O)(=O)c1cc2c(cc1C)NC(=O)CO2`, `CN(C)C=O.COc1ccccc1NC(=O)C1=C(C)NC(=O)NC1c1ccccc1[N+](=O)[O-]` (stereo not shown) is higher in “hERG current change (%, negative = inhibition) at 10uM” value: -7.43% for the first, 7.42% for the second.

First: CN1C(=O)/C(=C/c2cccc(Cl)c2)Sc2ccc(C(=O)N3CCOCC3)cc21
Second: Cc1cccc(/C=C2\Sc3ccc(C(=O)N4CCOCC4)cc3N(C)C2=O)c1
The “hERG current change (%, negative = inhibition) at 10uM” value of the first is lower: -50.3% for the first, -40.7% for the second.

Going from `Cc1cccc(/C=C2\Sc3ccc(C(=O)N4CCCCC4)cc3N(C)C2=O)c1` to `CN1C(=O)/C(=C/c2cccc(Cl)c2)Sc2ccc(C(=O)N3CCCC3)cc21`, the “hERG current change (%, negative = inhibition) at 10uM” value falls from 12.1% to -49.7%.

Going from `COc1ccc(/C=C2\Sc3ccc(C(=O)N4CCOCC4)cc3N(C)C2=O)cc1` to `CCOc1ccc(/C=C2/Sc3ccc(C(=O)N4CCOCC4)cc3N(C)C2=O)cc1OC`, the “hERG current change (%, negative = inhibition) at 10uM” value falls from -15.3% to -18.5%.

Compared with `CCOC(=O)N1CCN(C(=O)c2ccc3c(c2)N(C)C(=O)/C(=C\c2ccc(OCC)c(OC)c2)S3)CC1`, `CCOc1ccc(/C=C2/Sc3ccc(C(=O)N4CCN(C(=O)c5ccco5)CC4)cc3N(C)C2=O)cc1OC` is lower in “hERG current change (%, negative = inhibition) at 10uM” value: -32.5% for the first, -53.9% for the second.

First: CN1CCN(C(=O)c2ccc3c(c2)N(C)C(=O)/C(=C/c2cccc(Cl)c2)S3)CC1
Second: COc1cc(C(=O)N2CCN(c3ccccc3Cl)CC2)ccc1OCC(=O)N1CCOCC1
The “hERG current change (%, negative = inhibition) at 10uM” value of the first is lower: -55.1% for the first, -28.6% for the second.

Compared with `COc1ccc(C(C(=O)NC(C)(C)C)N(Cc2cccnc2)C(=O)CCC(=O)Nc2cc(C)on2)cc1` (stereo not shown), `COc1ccc(/C=N/NC(=O)CC(=O)NCc2cccnc2)c(OC)c1` is lower in “hERG current change (%, negative = inhibition) at 10uM” value: 10.9% for the first, 4.71% for the second.

Going from `COc1cc(-c2csc(C)n2)ccc1O` to `COc1cc(C(=O)Nc2nc(-c3ccc(C)cc3)cs2)ccc1OCC(=O)N1CCOCC1`, the “hERG current change (%, negative = inhibition) at 10uM” value falls from 8.67% to -18.9%.

Going from `COc1cccc(N2CCN(C(=O)C3CCCN(S(=O)(=O)c4cnc[nH]4)C3)CC2)c1` (stereo not shown) to `O=C(CSC(=S)N1CCCC1)N1CCN(S(=O)(=O)c2cccc([N+](=O)[O-])c2)CC1`, the “hERG current change (%, negative = inhibition) at 10uM” value falls from 17.4% to 5.69%.

Compared with `O=C(NCc1ccc2c(c1)OCO2)c1ccncc1`, `CC(C)(C)c1ccc(-c2nnc(SCC(=O)c3ccc4c(c3)OCCO4)o2)cc1` is higher in “hERG current change (%, negative = inhibition) at 10uM” value: -12.6% for the first, 12.3% for the second.

Compared with `Cc1ccc(NCC(=O)Nc2cccc(F)c2)cc1S(=O)(=O)N1CCCCCC1`, `CCC(=O)c1ccc(N2CCCCCC2)c(F)c1` is higher in “hERG current change (%, negative = inhibition) at 10uM” value: -22.6% for the first, 4.04% for the second.

Compared with `COC(=O)c1ccccc1NC(=O)N1CSC[C@H]1C(=O)OC`, `N#Cc1ccccc1NC(=S)NC(=O)C1CCC1` is lower in “hERG current change (%, negative = inhibition) at 10uM” value: 15.8% for the first, 9.95% for the second.

Compared with `CCOc1ccccc1C(=O)Nc1ccc(NC(=O)c2ccccc2)cc1`, `Cc1cc(C)n(CC(O)COc2ccccc2C(=O)Nc2ccccc2)n1` (stereo not shown) is lower in “hERG current change (%, negative = inhibition) at 10uM” value: 12.7% for the first, -26.1% for the second.

First: CCCN(CCC)CC(O)COc1ccccc1C(=O)Nc1ccccc1.Cl (stereo not shown)
Second: CCCCN(CCCC)CC(O)COc1ccccc1C(=O)Nc1ccccc1 (stereo not shown)
The “hERG current change (%, negative = inhibition) at 10uM” value of the first is higher: -68.2% for the first, -98.7% for the second.

Going from `CC1(C)NC(=O)N(CC(O)COc2ccccc2C(=O)Nc2ccccc2)C1=O` (stereo not shown) to `CC(=O)c1ccc(NC(=O)c2cc(C)nc3ccccc23)cc1`, the “hERG current change (%, negative = inhibition) at 10uM” value rises from -6.2% to 16.5%.

First: CCCCN(CCCC)CC(O)COc1ccccc1Br.Cl (stereo not shown)
Second: CCCCC(=O)NC(c1ccc(OC)c(OC)c1)c1c(O)ccc2ccccc12 (stereo not shown)
The “hERG current change (%, negative = inhibition) at 10uM” value of the first is lower: -40.6% for the first, -13.7% for the second.

First: CSc1ccc(/C=N/NC(=O)c2sccc2C)cc1
Second: Cc1ccc(/C=N/NC(=O)COc2ccccc2-c2ccccc2)cc1
The “hERG current change (%, negative = inhibition) at 10uM” value of the first is higher: 15.4% for the first, -3.49% for the second.

First: O=C1C(Cl)=C(N2CCOCC2)C(=O)N1c1ccccc1F
Second: COc1cc(C(=O)N2CCN(c3ccccc3F)CC2)ccc1OCC(=O)N1CCOCC1
The “hERG current change (%, negative = inhibition) at 10uM” value of the first is higher: 20.3% for the first, -60.9% for the second.

Compared with `CC(=O)c1ccc(N2CCN(C(=O)CN3C(=O)NC4(CCCCC4)C3=O)CC2)c(F)c1`, `CC(=O)c1ccc(N2CCN(C(=O)COc3ccc(F)cc3)CC2)c(F)c1` is lower in “hERG current change (%, negative = inhibition) at 10uM” value: 0.416% for the first, -71.5% for the second.

Compared with `CC(=O)c1ccc(N2CCN(C(=O)COc3ccccc3F)CC2)c(F)c1`, `CCC(=O)c1ccc(N2CCN(C(=O)COc3ccccc3F)CC2)c(F)c1` is lower in “hERG current change (%, negative = inhibition) at 10uM” value: -39.7% for the first, -50.9% for the second.

Going from `CCc1ccc(OCC(=O)N2CCN(c3ccccc3F)CC2)cc1` to `CCC(=O)c1ccc(N2CCN(C(=O)COc3ccc(F)cc3)CC2)c(F)c1`, the “hERG current change (%, negative = inhibition) at 10uM” value falls from 20.2% to -73.4%.

First: COc1ccc(-c2csc(NC(=O)c3ccccc3NS(=O)(=O)c3ccc(F)c(F)c3)n2)cc1
Second: COc1ccc(S(=O)(=O)Nc2ccccc2C(=O)Nc2nc(-c3ccc(F)cc3)cs2)cc1OC
The “hERG current change (%, negative = inhibition) at 10uM” value of the first is higher: 19.3% for the first, -51.7% for the second.

Going from `COc1cc(C(=O)N2CCN(c3ccccc3O)CC2)ccc1OCC(=O)N1CCOCC1` to `COc1cc(C(=O)Nc2nc(-c3ccc(F)cc3)cs2)ccc1OCC(=O)N1CCOCC1`, the “hERG current change (%, negative = inhibition) at 10uM” value falls from 3.06% to -53.3%.

First: CC(=O)c1cccc(NC(=O)NCc2ccco2)c1
Second: CC(=O)c1ccc(N2CCN(C(=O)Cc3ccccc3)CC2)c(F)c1
The “hERG current change (%, negative = inhibition) at 10uM” value of the first is higher: -2.14% for the first, -9.6% for the second.

Compared with `COc1ccc(Cl)cc1Nc1nc(NCCO)nc(N2CCCCC2)n1`, `CCC(=O)c1ccc(N2CCCC2)c(F)c1` is higher in “hERG current change (%, negative = inhibition) at 10uM” value: -3.45% for the first, 6.95% for the second.

Going from `CCN(CC)S(=O)(=O)c1ccc(C)c(NC(=S)N2CCN(C/C=C/c3ccccc3)CC2)c1` to `COc1ccccc1N1CCN(C(=O)CCNS(=O)(=O)c2ccc(Br)s2)CC1`, the “hERG current change (%, negative = inhibition) at 10uM” value falls from -2.74% to -31.3%.

Going from `CCOc1ccc(NS(=O)(=O)c2ccc(NC(=S)NC(=O)CC(C)C)cc2)cc1` to `CCOC(=O)c1cnc2ccc(C(=O)OC)cc2c1Nc1ccc(C(=O)O)cc1.Cl`, the “hERG current change (%, negative = inhibition) at 10uM” value falls from 8.92% to 5.66%.

Going from `CCC(CC)C(=O)c1c[nH]c(C(=O)NCc2cccnc2)c1` to `CC(C)CN1CCC(CNC(=O)CCc2nnc(Cc3c[nH]c4ccccc34)o2)CC1`, the “hERG current change (%, negative = inhibition) at 10uM” value falls from 18.6% to -1.27%.

Compared with `Cc1ccc(S(=O)(=O)N(C)CCCC(=O)NC(C)(C)C)cc1`, `Cc1ccc(CN(C)C(=O)c2c(C)nn(-c3ccccc3)c2C)cc1` is lower in “hERG current change (%, negative = inhibition) at 10uM” value: 13.3% for the first, 8.12% for the second.

Going from `CO/N=C/c1cn(-c2ccc(Cl)cc2)nn1` to `COC(=O)c1ccc(Nc2nc(C)cc(C)n2)cc1`, the “hERG current change (%, negative = inhibition) at 10uM” value rises from -2.53% to 10.9%.

First: CCOC(=O)N1CCN(c2ccc(C(=O)CC)cc2F)CC1
Second: CCOC(=O)N1CCN(c2cc(C)c(C(C)=O)cc2F)CC1
The “hERG current change (%, negative = inhibition) at 10uM” value of the first is lower: -9.37% for the first, 2.71% for the second.

Compared with `CC(=O)c1cc(F)c(N2CCN(C(=O)COc3ccc(F)cc3)CC2)cc1C`, `CC(=O)c1cc(F)c(N2CCN(C(=O)COc3ccccc3F)CC2)cc1C` is higher in “hERG current change (%, negative = inhibition) at 10uM” value: -76.3% for the first, -7.84% for the second.

Going from `CC(=O)c1ccc(N2CCCC2)c(F)c1` to `CCCCCC(=O)N1CCN(c2ccc(C(C)=O)cc2F)CC1`, the “hERG current change (%, negative = inhibition) at 10uM” value falls from 1.88% to -60.9%.

First: COc1ccc(-c2csc(NC(=O)c3ccc(OCC(=O)N4CCOCC4)c(OC)c3)n2)cc1
Second: COC(=O)c1ccc(Nc2cc(C)nc3ccc(C)cc23)cc1.Cl
The “hERG current change (%, negative = inhibition) at 10uM” value of the first is higher: -48% for the first, -55.6% for the second.

Going from `CC1=Nc2ccccc2NC(=O)C1Sc1nnc(C)s1` (stereo not shown) to `COC(=O)C1C(=O)NC(SC)=C(C#N)C1c1ccccc1` (stereo not shown), the “hERG current change (%, negative = inhibition) at 10uM” value rises from -12.6% to 8.09%.

First: COc1cc2c3cc1Oc1cc(ccc1O)C[C@@H]1c4c(cc(OC)c(O)c4Oc4ccc(cc4)C[C@H]3N(C)CC2)CCN1C
Second: COC(=O)c1ccc2nc(C)cc(Nc3ccc(N(C)C)cc3)c2c1.Cl
The “hERG current change (%, negative = inhibition) at 10uM” value of the first is higher: -37% for the first, -67.1% for the second.

Compared with `S=C1NC[C@H](Cc2ccccc2)N1CCCCC1CCCCC1`, `C=C(C)c1cccc(C(C)(C)NC(=O)N2CCN(c3ncccn3)CC2)c1` is lower in “hERG current change (%, negative = inhibition) at 10uM” value: 4.71% for the first, 0.0429% for the second.

Compared with `CC(=O)c1ccc(Nc2nc(C)cc(C)n2)cc1`, `CC(=O)c1ccc(Nc2cc(C)nc3ccc(C)cc23)cc1` is lower in “hERG current change (%, negative = inhibition) at 10uM” value: 4.62% for the first, -74.5% for the second.

First: COC(=O)c1ccc(Nc2cc(C)nc3ccccc23)cc1.Cl
Second: COC(=O)c1ccc2nc(C)cc(Nc3ccccc3C)c2c1.Cl
The “hERG current change (%, negative = inhibition) at 10uM” value of the first is higher: -37.3% for the first, -47.5% for the second.

Compared with `Cc1ccc(NN2C(=O)C=CC2=O)cc1`, `N/C(=N\S(=O)(=O)c1ccccc1)c1ccc([N+](=O)[O-])cc1` is lower in “hERG current change (%, negative = inhibition) at 10uM” value: 0.632% for the first, -30% for the second.

In the case of `COC(=O)c1cc(CSc2nnc(NC3CCCCC3)s2)oc1C`, the “hERG current change (%, negative = inhibition) at 10uM” value is reported as -10.1%.
